Test results from the OligoGym collection.
Also: reference of the scale not given here.

What follows are sequences tested against KDELR1 (assay: pooled miR-30 sensor sort-seq; sequence = guide strand). Settings: shRNA.
TCGTAAGTAGCTTTGAACTTGC showed a sensor-assay potency score (higher = more potent) of -0.201. TAGAGTGAGATGTAGTTGGTGA gave a sensor-assay potency score (higher = more potent) of 0.498. In the case of TAAGTAGCTTTGAACTTGCTAT, the sensor-assay potency score (higher = more potent) is reported as -0.0372. Sequence TTTGGTGATATAGAGGTAGAAG has a sensor-assay potency score (higher = more potent) of -0.962. ATCGTAAGTAGCTTTGAACTTG showed a sensor-assay potency score (higher = more potent) of -0.446.

The sequences below were run against KDM2B in the same assay as above. Settings: shRNA.
Work on TATCGCTGGCGGTCAATCGGGC yielded a sensor-assay potency score (higher = more potent) of -0.118. Sequence TTGGAGATATTGGTCCAGCTGA has a sensor-assay potency score (higher = more potent) of -0.912. TATCTCTCCAGGACATACCAGC gave a sensor-assay potency score (higher = more potent) of -0.897. Work on TTCTTTGCCAGGTTTGAGCCGC yielded a sensor-assay potency score (higher = more potent) of -0.547. TGGTTGAACAGCTTCTCCCTTG showed a sensor-assay potency score (higher = more potent) of -0.428. For TTCGAGTGCTCATCCGACCTGC, the sensor-assay potency score (higher = more potent) was 0.201. Work on TTACACTTCGGACACTCCCAGC yielded a sensor-assay potency score (higher = more potent) of -1.12. Work on TTGTCCATCTGACCTGGCCTGT yielded a sensor-assay potency score (higher = more potent) of -0.884. TTTGGCATCGTTCCACACGGTC gave a sensor-assay potency score (higher = more potent) of -1.07. With TTCTTTGCCAGGTTTGAGCTGC the sensor-assay potency score (higher = more potent) was -0.103. For TTCTTGGAGATATTGGTCCAGC, the sensor-assay potency score (higher = more potent) was -0.935. In the case of TAAACTTGCCTTCCTCCTCTTC, the sensor-assay potency score (higher = more potent) is reported as -0.422.

What follows are sequences tested against KDR in the same assay as above. Settings: shRNA.
For TTCTTCTTGGTCATCAGCCCAC, the sensor-assay potency score (higher = more potent) was -0.727. Sequence TTTTGCTTCACAGAAGACCATG has a sensor-assay potency score (higher = more potent) of -1.02. With TTGCACTCCAATCTCTATCAGC the sensor-assay potency score (higher = more potent) was -0.492. ATTTTGACTGCTACTGTCCTGC was tested, and the sensor-assay potency score (higher = more potent) was 0.0399. For TAATAGACTGGTAACTTTCATC, the sensor-assay potency score (higher = more potent) was -0.621. TAGCTGATCATGTAGCTGGGAA was tested, and the sensor-assay potency score (higher = more potent) was -0.114. For TTGCTGTCTTGTCAATTCCAAA, the sensor-assay potency score (higher = more potent) was -1.68. Work on TTGACTGCTACTGTCCTGCAAG yielded a sensor-assay potency score (higher = more potent) of -0.615. In the case of TAGACTGGTAACTTTCATCATT, the sensor-assay potency score (higher = more potent) is reported as -0.75. In the case of TTCTTCTACATCACTGAGGGAC, the sensor-assay potency score (higher = more potent) is reported as -0.165. TAATTTGGTTCTGTCTTCCAAA was tested, and the sensor-assay potency score (higher = more potent) was -0.462. In the case of TGTCTTTTCTTGGTCTTCCTGT, the sensor-assay potency score (higher = more potent) is reported as 0.316.

Each sequence was assayed against KHDRBS3 in the same assay as above. Settings: shRNA.
TTGCTGTCCTCGCTGAAGGTGC showed a sensor-assay potency score (higher = more potent) of -1.17. In the case of TAGTCCACTCTTCTTGCCCGTA, the sensor-assay potency score (higher = more potent) is reported as -0.553. TTGAGTTAGTCCACTCTTCTTG showed a sensor-assay potency score (higher = more potent) of 0.078. TTGTGTCTTGAGTTAGTCCACT was tested, and the sensor-assay potency score (higher = more potent) was -0.733. TAAGTCTCTTGTGTCGGGGGTG was tested, and the sensor-assay potency score (higher = more potent) was -0.204. TAACACTTTCTGTCCCAGCTTC showed a sensor-assay potency score (higher = more potent) of 0.341. For TTGAACAGTATACAGGACTGGT, the sensor-assay potency score (higher = more potent) was -0.303. TTCTATTTCTTGGTTCACCAGG showed a sensor-assay potency score (higher = more potent) of -0.397. With TGGTACTACAACTCCAACTGGC the sensor-assay potency score (higher = more potent) was -0.54. TACTACAACTCCAACTGGCCGG gave a sensor-assay potency score (higher = more potent) of -0.46. For TTCTTCTTGTAAACGCTTCAGA, the sensor-assay potency score (higher = more potent) was -0.501.
